Screening results as filed in PubChem.
NPC1 prom act: qHTS Assay for NPC1 Promoter Activators; Huh7 NPC1 promoter luciferase reporter, 24 h; Potency, µM (highest dose often 9.22 µM), inactives show at the top dose activation, most hits filed as activators; 320,000 tested, 2.4% active; AID 485313, 2010; further: % of control where 0% means no effect; nearly all actives have a fitted effect of over 60% in size
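NPC1 promoter–luciferase Huh7 cells; 24 h compound; luminescence.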
ELG1 genotox: qHTS screen for small molecules that induce genotoxicity in human embryonic kidney (HEK293T) cells expressing luciferase-tagged ELG1; HEK293T ELG1-luciferase reporter, luminescence, 16 h; Potency, µM (series often up to 46 µM), for the others: at the highest dose activity change, positive = activation, usual class: activators; 330,000 tested, 1.3% active; AID 504466, 2011; further: % of control where 0% means no effect; nearly all actives have a fitted effect of over 60% in size
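HEK293T cells expressing luciferase-tagged ELG1 were treated with compound or DMSO for 16 hr at 37°C. Luciferase activity was then read after 30 min with ONE-Glo at room temperature; rising signal flags genetic stress.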
Rab9 prom act: qHTS Assay for Rab9 Promoter Activators; Huh7 Rab9 promoter-luciferase reporter, luminescence, 24 h; 320,000 tested, 2.8% active; Potency, µM (series often up to 9.22 µM), without a hit: at the top dose activation, negative = inhibition, usual class: activators; AID 485297, 2010; further: % of control where 0% means no effect; nearly all actives have a fitted effect of over 60% in size
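Measured in stably transfected Huh7 cells bearing a Rab9 promoter–luciferase construct: 24 h compound treatment at 37 °C, followed by luminescence detection.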
Luc counter: Counterscreen for Luciferase (Kinase-Glo TM) Inhibition. Potency, µM (series often up to 38.3 µM), inactives show at the top dose activity change, negative = inhibition, actives largely listed as inhibitors. AID 1379, 2008. Kinase-Glo luciferase, ATP luminescence, 8 min. 200,000 tested, 0.28% active. Luciferin 4-monooxygenase (Photuris pensylvanica), Q27757; further: on the % scale 0 is the no-effect control and ±100 the full control effect; nearly all actives have a fitted effect of over 60% in size
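Substrate mix (final 50 mM imidazole pH 7.2, 50 mM KCl, 7 mM MgCl2, 10 uM ATP, 0.01% Tween 20, 0.05% BSA) plus pin-tool compound, then Kinase-Glo detection mix; 8 min ambient, luminescence read.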
FLuc counter: qHTS profiling assay for firefly luciferase inhibitor/activator using purifed enzyme and Km concentrations of substrates (counterscreen for miR-21 project) | Luciferin 4-monooxygenase (Photinus pyralis), P08659 | purified FLuc, Km substrates, luminescence inhibition | Potency, µM (series often up to 57.5 µM), for inactives: at the highest dose activity change, negative = inhibition, most hits filed as inhibitors | 360,000 tested, 6.9% active;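 further: plate controls were vehicle for no effect and reference inhibitor for full effect; nearly all actives have a fitted effect of over 55% in size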
Target sequence (P08659 whole entry, looked up): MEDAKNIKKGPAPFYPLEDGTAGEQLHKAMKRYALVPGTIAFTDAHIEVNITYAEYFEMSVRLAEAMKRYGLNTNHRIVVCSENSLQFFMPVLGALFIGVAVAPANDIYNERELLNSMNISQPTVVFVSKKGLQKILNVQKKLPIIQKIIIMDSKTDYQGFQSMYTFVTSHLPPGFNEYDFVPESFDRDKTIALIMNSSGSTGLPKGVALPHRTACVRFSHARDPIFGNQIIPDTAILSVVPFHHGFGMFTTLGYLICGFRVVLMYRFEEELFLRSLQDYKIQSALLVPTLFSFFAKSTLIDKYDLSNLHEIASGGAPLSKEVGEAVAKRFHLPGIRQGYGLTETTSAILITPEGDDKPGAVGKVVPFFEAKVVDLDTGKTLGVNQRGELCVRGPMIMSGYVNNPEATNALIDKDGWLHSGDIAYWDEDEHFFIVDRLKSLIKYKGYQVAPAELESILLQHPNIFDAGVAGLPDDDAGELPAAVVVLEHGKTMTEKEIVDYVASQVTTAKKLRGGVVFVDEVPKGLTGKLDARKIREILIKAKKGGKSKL
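Purified P. pyralis luciferase (10nM final) with 10uM D-luciferin and 10uM ATP (Km levels) in 50mM Tris acetate pH 7.5, 10mM Mg acetate, 0.01% Tween-20, 0.05% BSA; qHTS 6-point titration, ~60 µM downward; luminescence read.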
SMN2 splice up: qHTS Assay for Enhancers of SMN2 Splice Variant Expression | Potency, µM (highest dose often 46.1 µM), inactives show top-dose activity change, positive = activation, most hits filed as activators | 210,000 tested, 2.8% active | HEK293 SMN2-luciferase splicing reporter, luminescence, 30-36 h | AID 1458, 2008; further: % of control where 0% means no effect; nearly all actives have a fitted effect of over 55% in size
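HEK293 cells carry an SMN2 […]–luciferase reporter in which exon 7 inclusion puts luciferase in frame. Cells were plated 10-12 h before compound addition, then incubated 30-36 h at 37C. ONE-Glo luminescence was read; sodium butyrate at 4.5 mM final served as control.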
* marks the source's active call; other numbers are inactive results; ? = inconclusive; · = no result shown. Hits are enriched below; roughly 7.5% of the tested compounds scored in any of these assays. The call rests on the fitted dose curve; in most records, active means well fitted curve in the direction sought with a large enough effect; inconclusive means small, poorly fitted or top-dose-only effect, or another doubt; inactive means no such curve, though single readings can be large; an effect the other way counts as inactive or inconclusive. Potency means the concentration at half of the fitted maximal effect.

SMILES	NPC1 prom act	ELG1 genotox	Rab9 prom act	Luc counter	FLuc counter	SMN2 splice up
O=C(CSc1ncc(-c2ccc(Cl)cc2)[nH]1)Nc1ccccc1F	·	·	·	·	?	-13%
Brc1ccc(NC2=Nc3ccccc3CC2)cc1	3.2µM*	18%	?	-12%	3.8µM*	10µM*
COc1ccccc1CC(=O)Nc1ccc2nc(C)sc2c1	17%	?	21%	·	17µM*	·
O=C(NCCc1ccccc1Cl)c1cc2ccccn2n1	·	·	·	·	12µM*	·
COc1ccc(S(=O)(=O)N2Cc3ccccc3CC2C(=O)Nc2nccs2)cc1 (stereo unspecified)	18%	12%	6%	4%	-13%	?
CCc1nn2c(=O)cc(COC(=O)c3ccccc3)nc2s1	·	·	·	·	17µM*	·
CCOC(=O)c1cc2c(C)n(-c3ccc(C)cc3)c(C)c2ccc1=O	?	8%	?	4%	0.38µM*	-13%
CCc1cc2c(=O)c(-c3nc4ccccc4n3C)coc2c(CN2CCCCC2C)c1O (stereo unspecified)	-1%	-7%	-4%	·	1%	·
CCOc1ccc(/C=N/NC(=O)c2csc(C)c2C)c(OCC)c1	-2%	1%	0%	-1%	-17%	-14%
CCOc1ccc(CCNC(=O)c2cc(C)nc3c2c(C)nn3-c2cccc(F)c2)cc1	·	·	·	·	-1%	·
O=C(Nc1ccc(OC(F)(F)F)cc1)c1cc2ccccn2n1	·	·	·	·	2.7µM*	·
Cc1c(/C=N/n2cnnc2)c2ccccc2n1C	-2%	-3%	-3%	1%	2%	15%
COc1ccc(C(=O)Cc2cc(OC)c(OC)cc2[N+](=O)[O-])c(OC)c1	17%	4%	22%	6%	17µM*	0%
COc1cc2c(cc1OC)CN(C1CCC(C)CC1)CC2 (stereo unspecified)	-5%	-6%	2%	·	-2%	·
CCc1nc(-c2ccccc2O)n(-c2ccccc2)n1	-3%	0%	-8%	2%	0%	-16%
CSc1ncccc1C(=O)OCc1ccc(COC(=O)c2cccnc2SC)cc1	-2%	6%	1%	-1%	5%	-10%
CCN1CCN(Cc2c(O)ccc3c(C)c(-c4ccc(OC)cc4)c(=O)oc23)CC1	·	·	·	·	-5%	·
Nc1ccccc1-c1nc2ccccc2[nH]c1=O	?	7%	?	·	24µM*	·
COc1ccc(C(C)C)cc1S(=O)(=O)NCCc1c(C)[nH]c2ccc(C)cc12	·	·	·	·	2%	-61%
CN(C)C(CNC(=O)c1cc2ccccc2oc1=O)c1ccccc1 (stereo unspecified)	3.5µM*	?	?	·	15µM*	·
C/C(=N\NC(=O)c1cccc(Br)c1)c1ccccn1	6%	?	-22%	·	13µM*	·
N#C/C(=C/c1ccccc1)C(=O)NCc1ccccc1	-2%	9%	-9%	0%	?	-13%
O=C(Nc1ccc2nsnc2c1)NC1CCCCC1	2.2µM*	?	1.4µM*	19%	6.7µM*	?
O=C(CN1Cc2ccccc2C1=O)Nc1cc(F)ccc1F	·	·	·	·	-5%	·
Cc1scc(C(=O)N/N=C/c2ccc(Cl)s2)c1C	3.5µM*	?	2.2µM*	-5%	3µM*	18µM*
SMILES	NPC1 prom act	ELG1 genotox	Rab9 prom act	Luc counter	FLuc counter	SMN2 splice up
Cc1cccc(-n2ncc(C(=O)NCc3ccco3)c2C2CCN(C(=O)OC(C)(C)C)CC2)c1	·	·	·	·	-5%	·
Cc1cc2cc(CCNC(=O)c3cccs3)c(=O)[nH]c2cc1C	2.8µM*	?	3.2µM*	0%	13µM*	13µM*
CCOc1ccc(C(=O)Nc2ccc(NC(=O)c3ccccc3)cc2)cc1Br	-1%	10%	-4%	·	2%	-6%
COc1cccc(OCc2cc(C(=O)N(C)Cc3nc4ccccc4[nH]3)no2)c1	3.2µM*	?	?	·	11µM*	·
CCCn1c(COc2ccccc2OC)nc2ccccc21	-1%	-2%	3%	·	?	·
COc1ccc(-n2nc(C(=O)NCC(=O)N3CCN(c4ccccn4)CC3)c3ccccc3c2=O)cc1	?	2%	?	-1%	1.2µM*	?
COc1ccc(Br)c(-c2nnc(CS(=O)(=O)c3ccccc3)o2)c1	?	?	2.8µM*	·	19µM*	·
CCC(=O)Nc1ccc(NC(=O)c2ccccn2)cn1	1.3µM*	2.5µM*	0.63µM*	-18%	11µM*	14µM*
CN1CCN(c2ccc(NC(=O)CSc3ccccc3)cc2F)CC1	1.8µM*	2.1µM*	1.4µM*	-1%	11µM*	11µM*
O=C(Nc1ccccc1Oc1ccsc1C(=O)O)c1ccccc1F	2%	-5%	-5%	·	-4%	·
Cc1ccc(OCCC(=O)OCC(=O)Nc2ccc3c(c2)OCCO3)cc1	-1%	-1%	2%	·	?	·
O=C(CCC(=O)Nc1ccccc1)N/N=C/c1ccncc1	8%	-2%	8%	0%	12µM*	-11%
COc1ccc(-n2ncc3c(N(C)C4CCCCC4)ncnc32)cc1	-16%	?	-10%	·	0.17µM*	·
Cn1cccc1/C=N/NC(=O)c1cccnc1	-2%	0%	8%	-7%	?	3%
COc1ccc(OC)c(/C=C/C(=O)Nc2ccc3c(c2)CCC3)c1	6%	0%	1%	5%	11µM*	12%
CCOC(=O)C1CCN(c2nc3c(S(=O)(=O)c4ccccc4)nnn3c3ccc(Cl)cc23)CC1	·	·	·	·	-3%	3%
CCCCC(CC)Cn1c(Oc2ccccc2)nc2c1c(=O)n(C)c(=O)n2C (stereo unspecified)	·	·	·	·	-10%	-10%
COc1ccc(/C=N/Nc2ccc(C(=O)O)cc2)cc1OC	0.32µM*	?	0.32µM*	·	1.3µM*	·
Cc1ccsc1C(=O)OCC(=O)Nc1sccc1C(N)=O	?	7%	?	-11%	5.4µM*	22%
CC(=O)Nc1ccc(C(=O)c2ccccc2)cc1	0%	17%	23%	·	-7%	·
COC(=O)c1ccccc1NC(=O)C1=CC(c2ccc(C)cc2)=NS(=O)(=O)N1C	·	·	·	·	-2%	·
O=c1[nH][nH]c2c(N=Cc3ccccc3O)ccc(F)c12	0%	-6%	-8%	·	19µM*	·
